Laboratory results published in PubChem BioAssay AID1159580 (chemical genetic matrix, 2015).
The campaign covered roughly 5,500 compounds. About 2,000 (36%) were called active. Roughly 18% stayed inconclusive and do not appear here. This is one part of the list. Unmarked numbers belong to inactive results. Rule as the data show it: active = normalized growth mostly below about 0.91 (no sharp cut-off); inconclusive = no clear call, values can overlap the other calls; inactive = mostly above about 0.92.

Test: chemical genetic growth profiling, strain panel (AID 1159580);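 also: tested at 20 µM; growth read once vehicle control cultures reached saturation at 30 °C; 1 = growth at the plate median or of vehicle wells; lower values mean less growth of the strain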
Conditions: S. cerevisiae deletion strains, growth OD

Question: What does the source list for O=c1c2cc(O)c(O)cc2oc2cc(O)c(C3O[C@H](CO)[C@H](O)[C@@H](O)[C@H]3O)c(O)c12 (stereo not given in full)?
Answer: normalized growth (locus YAL021C, strain ccr4, hits give low values): 1.01; normalized growth (locus YAL026C, strain drs2, hits give low values): 1.02; normalized growth (locus YAL030W, strain snc1, hits give low values): 1.02; normalized growth (locus YBL061C, strain skt5, hits give low values): 1.03; normalized growth (locus YBR009C, strain hhf1, hits give low values): 1.08; normalized growth (locus YBR023C, strain chs3, hits give low values): 1.02; normalized growth (locus YBR171W, strain sec66, hits give low values): 1.02; normalized growth (locus YBR231C, strain swc5, hits give low values): 1.03; normalized growth (locus YBR279W, strain paf1, hits give low values): 1.01; normalized growth (locus YCL011C, strain gbp2, hits give low values): 1.04; normalized growth (locus YCL016C, strain dcc1, hits give low values): 1.02; normalized growth (locus YCL061C, strain MRC1, hits give low values): 1.02; normalized growth (locus YCL069W, strain vba3, hits give low values): 1.02; normalized growth (locus YCR088W, strain abp1, hits give low values): 1.03; normalized growth (locus YDL005C, strain med2, hits give low values): 1.04; normalized growth (locus YDL040C, strain nat1, hits give low values): 1.02; normalized growth (locus YDR001C, strain nth1, hits give low values): 1.02; normalized growth (locus YDR069C, strain doa4, hits give low values): 1.03; normalized growth (locus YDR137W, strain rgp1, hits give low values): 1.04; normalized growth (locus YDR159W, strain sac3, hits give low values): 1.11; normalized growth (locus YDR195W, strain ref2): 1.12; normalized growth (locus YDR297W, strain sur2, hits give low values): 1.04; normalized growth (locus YDR334W, strain swr1, hits give low values): 1.01; normalized growth (locus YDR335W, strain msn5, hits give low values): 1.01; normalized growth (locus YDR392W, strain spt3, hits give low values): 1.07; normalized growth (locus YEL003W, strain gim4, hits give low values): 1.02; normalized growth (locus YEL037C, strain rad23, hits give low values): 1.02; normalized growth (locus YEL061C, strain CIN8 (second series), hits give low values): 1.02; normalized growth (locus YER015W, strain faa2, hits give low values): 1; normalized growth (locus YER016W, strain bim1, hits give low values): 1.04; normalized growth (locus YER111C, strain swi4, hits give low values): 1.03; normalized growth (locus YER155C, strain BEM2 (second series), hits give low values): 1.12; normalized growth (locus YFR010W, strain ubp6, hits give low values): 1.02; normalized growth (locus YGL167C, strain pmr1, hits give low values): 1.03; normalized growth (locus YGL173C, strain kem1, hits give low values): 1.03; normalized growth (locus YGL227W, strain vid30, hits give low values): 1.04; normalized growth (locus YGL240W, strain doc1, hits give low values): 1.14 [resistant] (active); normalized growth (locus YGL253W, strain hxk2, hits give low values): 0.986; normalized growth (locus YHR013C, strain ard1, hits give low values): 1; normalized growth (locus YHR027C, strain rpn1, hits give low values): 1.01; normalized growth (locus YHR030C, strain SLT2, hits give low values): 0.973; normalized growth (locus YHR079C, strain IRE1, hits give low values): 0.982; normalized growth (locus YHR142W, strain chs7, hits give low values): 0.945; normalized growth (locus YJL092W, strain hpr5, hits give low values): 1.03; normalized growth (locus YJL095W, strain BCK1 (second series), hits give low values): 1.02; normalized growth (locus YJL095W, strain BCK1, hits give low values): 1.03; normalized growth (locus YJL115W, strain asf1, hits give low values): 1.01; normalized growth (locus YJL129C, strain trk1, hits give low values): 0.999; normalized growth (locus YJL154C, strain vps35, hits give low values): 1.02; normalized growth (locus YJL164C, strain tpk1, hits give low values): 0.98; normalized growth (locus YJL166W, strain qcr8, hits give low values): 0.993; normalized growth (locus YJL187C, strain SWE1, hits give low values): 1.02; normalized growth (locus YJR066W, strain TOR1, hits give low values): 0.937; normalized growth (locus YKL160W, strain elf1, hits give low values): 0.988; normalized growth (locus YKR026C, strain gcn3, hits give low values): 1.02; normalized growth (locus YKR091W, strain srl3, hits give low values): 1.03; normalized growth (locus YLL001W, strain dnm1, hits give low values): 1.04; normalized growth (locus YLL026W, hits give low values): 1.02; normalized growth (locus YLL041C, strain sdh2, hits give low values): 1.01; normalized growth (locus YLR027C, strain aat2, hits give low values): 1.01; normalized growth (locus YLR113W, strain HOG1, hits give low values): 1.1; normalized growth (locus YLR221C, strain rsa3, hits give low values): 0.985; normalized growth (locus YLR258W, strain gsy2, hits give low values): 1.06; normalized growth (locus YLR262C, strain YPT6 (second series), hits give low values): 1.02; normalized growth (locus YLR320W, strain mms22, hits give low values): 1.07; normalized growth (locus YLR342W, strain FKS1, hits give low values): 1.03; normalized growth (locus YLR357W, strain rsc2, hits give low values): 1.01; normalized growth (locus YLR370C, strain arc18, hits give low values): 1.01; normalized growth (locus YLR384C, strain iki3, hits give low values): 1.01; normalized growth (locus YML120C, strain ndi1, hits give low values): 1; normalized growth (locus YMR058W, strain fet3, hits give low values): 1.01; normalized growth (locus YMR125W, strain sto1, hits give low values): 1.07; normalized growth (locus YMR129W, hits give low values): 1.02; normalized growth (locus YMR205C, strain PFK2, hits give low values): 1.13 [resistant] (active); normalized growth (locus YMR231W, strain pep5, hits give low values): 1.02; normalized growth (locus YNL071W, strain lat1, hits give low values): 1.02; normalized growth (locus YNL183C, strain NPR1, hits give low values): 0.98; normalized growth (locus YNL209W, strain ssb2, hits give low values): 0.986; normalized growth (locus YNL248C, strain rpa49, hits give low values): 0.992; normalized growth (locus YNL322C, strain KRE1 (second series), hits give low values): 1.02; normalized growth (locus YNR049C, strain mso1, hits give low values): 1.03; normalized growth (locus YOR001W, strain rrp6, hits give low values): 0.981; normalized growth (locus YOR070C, strain gyp1, hits give low values): 0.999; normalized growth (locus YOR080W, strain dia2, hits give low values): 1.03; normalized growth (locus YOR083W, strain WHI5, hits give low values): 0.968; normalized growth (locus YOR106W, strain vam3, hits give low values): 0.887; normalized growth (locus YOR231W, strain MKK1, hits give low values): 0.988; normalized growth (locus YOR265W, strain rbl2, hits give low values): 1.01; normalized growth (locus YOR270C, strain vph1, hits give low values): 0.938; normalized growth (locus YOR290C, strain snf2, hits give low values): 0.995; normalized growth (locus YPL051W, strain arl3, hits give low values): 0.961; normalized growth (locus YPL078C, strain atp4, hits give low values): 0.969; normalized growth (locus YPL106C, strain sse1, hits give low values): 1.05; normalized growth (locus YPL240C, strain hsp82, hits give low values): 0.997; normalized growth (locus YPL256C, strain CLN2, hits give low values): 1
